Laboratory results published in PubChem BioAssay (NCI).
The panel holds about 83,000 compounds, 20% with a hit somewhere; the sample as a whole holds those more often.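 Results are percent growth after 48 hours of single-concentration exposure. 100 means growth as in untreated cells, lower positive values show inhibition; negative values down to -100 show cell death.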 Calls of active or inactive are those of the source. Rule for the calls: active = growth percent below 10; inactive = the rest.

What follows are compounds tested on A498 renal (assay: NCI-60 one-dose screen, 48 h (100 = growth as untreated, 0 = no growth, -100 = all killed)). Details: 10 µM unless noted.

Compound	growth
CCc1cc2c(cc1Cl)nc1c(=O)[nH]c(=O)nc-1n2CCOCC(C)(C)C	87.6% (inactive)
Cc1cc(=O)[nH]c(O)c1C#N	104% (inactive)
CC1(C)CC[C@]23CC[C@]4(C)[C@H](CC[C@@H]5[C@@]6(C)CC[C@H](NCO)C(C)(C)[C@@H]6CC[C@]54C)[C@H]2[C@H]1OC3	106% (inactive)
CC(C)[C@H]1c2[nH]c3ccccc3c2C[C@H]2C(=O)N(CCCCCCC(=O)NO)CC(=O)N12	90% (inactive)
Cn1cc(-c2nc(N)nnc2-c2c[nH]c3ccc(Br)cc23)c2cc(F)ccc21	98.9% (inactive)
CCCCCCCCCCCC(=O)NC(C)(C)C(=O)N1CCCC1C(=O)NC(C)(C)C(=O)NC(C)(C)C(=O)N1CCCC1C(=O)NC(C)(C)C(=O)NC(C)(C)C(=O)N1CCCC1C(=O)NC(C)C(=O)NCCC(=O)NC(C)C(=O)NC(C)(C)C(=O)NC(C)(C)C(=O)NC(C)(C)C(=O)NCCC(=O)NC(C)(C)C(=O)NC(C)(C)C(=O)NC(C)(C)C(=O)NC(C)C(=O)NCCC(=O)O (stereo unspecified)	-98.5% (active)
CN1CCN(c2ccc(Nc3nc(NCCNC(=O)c4ccccc4)c4sccc4n3)cc2)CC1	130% (inactive)
Cc1[nH]c(C(=O)Nc2ccccc2OCc2cccc(C(=O)NCCN)c2)cc1Cl	68.3% (inactive)
CCCc1[nH]c(-c2cc(N)ccc2Cl)c2c1C(=O)CCCC2	108% (inactive)
O=C(Nc1ccc(N=Cc2c(O)[nH]c3ccccc23)cc1)Nc1ccc(S(=O)(=O)Nc2ncccn2)cc1	114% (inactive)
CC1=Cc2ccccc2OC12C=Cc1ccccc1O2 (stereo unspecified)	117% (inactive)
NS(=O)(=O)c1ccc(CCn2c(-c3ccc(C(=O)O)cc3)nc(-c3ccccc3)c2-c2ccccc2)cc1	102% (inactive)
COc1ccc(/C=N\NC(=O)c2cnn(CC(O)c3ccccc3)c2N)cc1OCc1ccc(Cl)cc1 (stereo unspecified)	48% (inactive)
CNc1sc(S(=O)(=O)NC)nc1S(=O)(=O)c1ccc(C)cc1	93.1% (inactive)
C=C(C)[C@@H]1CC[C@]2(C(=O)N3CCN(C)CC3)CC[C@]3(C)[C@H](CC[C@@H]4[C@@]5(C)CC[C@H](OP(=O)(OCC)OCC)C(C)(C)[C@@H]5CC[C@]43C)[C@@H]12	96.4% (inactive)
NS(=O)(=O)c1ccc(Nc2nc(Nc3ccccc3)nc(N3N=C(c4ccc(Cl)cc4)CC3c3ccc(Cl)cc3)n2)cc1 (stereo unspecified)	55.8% (inactive)

Compound	growth
COc1cc(C(C)=C(c2ccc(OCCN(C)C)cc2)c2ccc(OCCN(C)C)cc2)ccc1F	108% (inactive)
CN1CCN(c2ccc(Nc3nc(NCCCNS(=O)(=O)c4ccc(F)cc4)c4sccc4n3)cc2)CC1	128% (inactive)
CCOC(=O)c1c(NC(=O)c2ccc(C(F)(F)F)cc2)sc2c(CN3CCN(C)CC3)c(O)ccc12	-6.72% (active)
CC(O)c1cccc(/C(N)=N/C(N)=N/c2nc3ccccc3s2)c1 (stereo unspecified)	90.7% (inactive)
C#Cc1cc(C(=O)Nc2ccc(CNCCN3CCOCC3)c(C(F)(F)F)c2)ccc1C	90.4% (inactive)
COc1ccc(/C=N/NC(=O)CSc2nc(-c3cnccn3)cc(-c3cccs3)c2C#N)cc1	79% (inactive)
Cn1cc(-c2nnc(N)nc2-c2c[nH]c3ccc(Br)cc23)c2cc(Br)ccc21	93.6% (inactive)
COc1ccc2[nH]cc(-c3nc(N)nnc3-c3cn(C)c4ccc(Br)cc34)c2c1	-1.71% (active)
C#CCN(C)CCCOc1ccc(NCc2ccc(C(=O)NO)cc2)cc1Cl	-14.9% (active)
CCN(CC)c1ccc(/C=N/NC(=O)c2ccc(NS(C)(=O)=O)cc2)c(O)c1	18.9% (inactive)
O=C(CCCCCCN1CC(=O)N2[C@@H](c3ccc(Cl)s3)c3[nH]c4ccccc4c3C[C@H]2C1=O)NO	72.8% (inactive)
CC1(C)CC[C@]23CC[C@]4(C)[C@H](CC[C@@H]5[C@@]6(C)CC[C@H](N)C(C)(C)[C@@H]6CC[C@]54C)[C@H]2[C@H]1OC3	108% (inactive)
Cc1ccc(S(=O)(=O)NCCCNc2nc(Nc3ccc(N4CCN(C)CC4)cc3)nc3ccsc23)cc1	56.2% (inactive)
N#Cc1nc(-c2ccccc2)oc1N1CCC(C2(C(F)(F)F)N=N2)CC1	85.4% (inactive)
O=C(CCCCCCN1CC(=O)N2[C@@H](c3cccs3)c3[nH]c4ccccc4c3C[C@H]2C1=O)NO	87.3% (inactive)
